Each structure is given as a SMILES string.

System in one assay: not listed separately
The assay is described as follows: binders of probe aHhip on microarray, primary screen, stem cell growth factor project, biochemical, small-molecule microarray, fluorescence 635/667 (AID 1087).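 Note: score merges spot fluorescence at 667nm with spot signal to noise ratio.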 The conditions noted are these: higher = more signal.
In the case of `CCOC(=O)[C@H](CC(C)C)NC(=O)CCC1CC(OC(=O)NCc2cccc3ccccc23)CC2(CCCC(COC(=O)NCC3CCCCC3)O2)O1` (stereo partly specified), the composite z-score worked out at 0.0623.

On to `CC(C)CCN1CCc2nc(COc3ccccc3)c3c(c2C1)CO[C@@H](C)C3`, for which the composite z-score worked out at 0.0623.

The compound `COC(=O)CC=C[C@@H](C)[C@@H](C=NO[C@H](C)c1cn([C@H](CO)Cc2ccccc2)nn1)OC` registered a composite z-score of 0.189.

Consider `CON=C(C)CCC(=O)OC[C@H]1O[C@H](c2ccccc2)C=C[C@@H]1Oc1ccc(OC)cc1`, for which the composite z-score was -0.131.

In turn, `CCOC(=O)NN=C1C[C@@H](O)[C@@H](O)[C@@H]2[C@@H]3C(=O)N(c4cccc(Oc5ccccc5)c4)C(=O)[C@@H]3CC[C@@H]12` displayed a composite z-score of -0.249.

`CCN1C(=O)[C@H]2[C@H]3[C@H](O)[C@H](O)CC(=NO[C@@H](C)c4cn([C@H](CO)Cc5ccccc5)nn4)[C@@H]3CC[C@H]2C1=O` came in with a composite z-score of -0.226.

Take `COC(=O)CC=C[C@@H](C)[C@@H]1C=C[C@H](O)[C@@H](CO)O1`: the composite z-score is -0.176.

Compound `C[C@@H](ON=C1[C@H]2CCn3c(=O)n(-c4ccccc4)c(=O)n3[C@H]2[C@H](O)[C@@H]2O[C@H]12)c1cn([C@@H]2COC[C@H]2O)nn1` had a composite z-score of 0.0274.

With `CC(CCC(=O)OC[C@H]1O[C@H](C#Cc2ccccc2)C=C[C@@H]1Oc1ccc(C)cc1)=NO[C@H](C)c1cn([C@H](CO)Cc2ccccc2)nn1`, the composite z-score was -0.211.

On to `C#CCCCON=C1C[C@@H](O)[C@@H](O)[C@@H]2[C@@H]3C(=O)N(C(C)(C)C)C(=O)[C@@H]3CC[C@H]12`, for which the composite z-score is -0.122.

On to `COc1ccc(COC(=O)NN=C2C[C@@H](O)[C@@H](O)[C@@H]3[C@@H]4C(=O)N(C5CCCCC5)C(=O)[C@@H]4CC[C@H]23)cc1`, for which the composite z-score is -0.409.

`COC(=O)CC=C[C@H](C)[C@@H](OCc1cccc(Br)c1)[C@@H](C)[C@H](OC)C1CCCCC1` came in with a composite z-score of 0.0024.

`Cc1ccc(S(=O)(=O)N[C@@H]2COC(=O)[C@@H](C)COC(=O)CC=C[C@H]2C)cc1` came in with a composite z-score of 0.251.

The compound `O=C1[C@H]2[C@H]3[C@H](O)[C@H](O)CC(=NO[C@@H]4O[C@H](CO)[C@@H](O)[C@H](O)[C@H]4O)[C@H]3CC[C@H]2C(=O)N1c1cccc(Oc2ccccc2)c1` gave a composite z-score of -0.0024.

`CCC1=NOC(CCC2CC(OC(=O)NCc3cccc4c3OCO4)CC3(CCCC(COC(=O)NCCc4ccccc4OC)O3)O2)C1` (stereo unspecified) had a composite z-score of -0.151.

Compound `CCOC(=O)[C@H](CC(C)C)NC(=O)CCC1CC(OC(=O)NCc2cccc3ccccc23)CC2(CCCC(COC(=O)NCCOc3ccccc3)O2)O1` (stereo partly specified) had a composite z-score of 0.224.

`O=c1n(Cc2cc3c(cc2Cl)OCO3)c(=O)n2n1CC[C@@H]1C(=NOCc3ccccc3)[C@H]3O[C@H]3[C@@H](O)[C@@H]12` displayed a composite z-score of -0.0645.

With `COC(=O)[C@@H]1CC[C@H](C)[C@@H](c2ccc(C)cc2)N1C(=O)c1ccc(C=NO[C@@H](C)c2cn([C@H](CO)Cc3ccccc3)nn2)cc1`, the composite z-score was found to be 0.25.

As to `CC(C)=CCCC(C)=CCON=C1C[C@@H](O)[C@@H](O)[C@@H]2[C@@H]3C(=O)N(Cc4ccccc4)C(=O)[C@@H]3CC[C@H]12`, the composite z-score is -0.305.

`CC(C)C[C@H](NC(=O)CCC1CC(OC(=O)NCc2cccc3ccccc23)CC2(CCCC(COC(=O)NCc3ccccc3)O2)O1)C(=O)NCC(c1ccccc1)c1ccccc1` (stereo partly specified) showed a composite z-score of 0.238.

The compound `CC(C)CON=C1C[C@@H](O)[C@@H](O)[C@@H]2[C@@H]3C(=O)N(C4CCCCC4)C(=O)[C@@H]3CC[C@@H]12` had a composite z-score of -0.0994.

In the case of `C[C@@H](c1ccccc1)N1C(=O)[C@H]2[C@H]3[C@H](O)[C@H](O)CC(=NO[C@@H]4O[C@H](CO)[C@@H](O)[C@H](O)[C@H]4O)[C@H]3CC[C@H]2C1=O`, the composite z-score was -0.0383.

`COC(=O)[C@@H]1CC[C@H](C)[C@@H](c2ccc(C)cc2)N1C(=O)c1ccc(C=NOC[C@@H](C)[C@H](OCc2ccccc2)C(C)C)cc1`: the composite z-score was 0.0373.

Take `C[C@@H](c1ccccc1)N1C(=O)[C@H]2[C@H]3[C@H](O)[C@H](O)CC(=NOCc4ccccc4)[C@H]3CC[C@H]2C1=O`: the composite z-score is -0.0383.

The compound `COC(=O)CC=C[C@@H](C)[C@@H](C=NOCC[C@@H]1C=C[C@H](OC(C)=O)[C@@H](COC(C)=O)O1)OC` yielded a composite z-score of 0.0053.

In the next assay the test system is PRMT1 (protein arginine N-methyltransferase 1). The assay is described as follows: small molecules binding arginine methyltransferase PRMT1 – biochemical, small-molecule microarray, 635 nm fluorescence, primary screen (AID 1088).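 Note: binding of Prmt1 protein to compounds spotted on small-molecule microarray slides.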 The conditions noted are these: higher = more signal.
For `C#CCCCON=C1[C@H]2CCn3c(=O)n(C)c(=O)n3[C@H]2[C@H](O)[C@@H]2O[C@H]12`, the composite z-score was -0.677.

`CCCCC#C[C@@H]1C=C[C@H](OC(C)=O)[C@@H](COC(C)=O)O1` displayed a composite z-score of 0.59.

Turning to `CO[C@@H]1COC(=O)[C@@H](C)COC(=O)[C@@H](C)NC(=O)CC=C[C@@H]1C`, the composite z-score stood at 1.55.

Take `Cc1ccc(S(=O)(=O)OC[C@H]2CN3[C@H](c4ccc(Br)cc4)[C@@H](C)CC[C@H]3C(=O)O2)cc1`: the composite z-score came to 1.23.

As for `COc1ccc(COC(=O)NN=C2C[C@@H](O)[C@@H](O)[C@@H]3[C@@H]4C(=O)N(c5cccc(Oc6ccccc6)c5)C(=O)[C@@H]4CC[C@@H]23)cc1`, the composite z-score is -0.184.

`O=C1C2=CC[C@H]3C(=O)N(c4cccc(Oc5ccccc5)c4)C(=O)[C@H]3[C@H]2[C@H](O)[C@@H]2O[C@H]12`: the composite z-score turned out to be 0.435.

Consider `CC(CCN1CCCCc2nc(C)c(C)cc21)=NO[C@H](C)c1cn([C@H](CO)Cc2ccccc2)nn1`, for which the composite z-score came to 1.1.

In turn, `CO[C@@H]1COC(=O)[C@H](CCSC)NC(=O)CC=C[C@@H](C)COC(=O)CCC[C@H]1C` showed a composite z-score of 1.55.

On to `CC(CCN1CCCc2nc(C)c(C)cc21)=NO[C@@H](C)c1cc(-c2c(C)cc(C)cc2C)no1`, for which the composite z-score came to 0.684.

In turn, `CO[C@@H]1COC(=O)[C@@H](C)NC(=O)CC=C[C@@H](C)[C@H](NS(=O)(=O)c2ccc(C)cc2)COC(=O)[C@H](C)NC(=O)CC=C[C@H]1C` gave a composite z-score of 1.36.

Compound `CCN1C(=O)[C@H]2[C@H]3[C@H](O)[C@H](O)CC(=NOC[C@H]4O[C@H](c5ccccc5)C=C[C@@H]4Oc4ccc(OC)cc4)[C@@H]3CC[C@H]2C1=O` showed a composite z-score of 1.28.

`CCOC(=O)[C@H](CC(C)C)NC(=O)CCC1CC(OC(=O)NCc2cccc3ccccc23)CC2(CCCC(COC(=O)NCC3CCCCC3)O2)O1` (stereo partly specified) had a composite z-score of 1.47.

`CC(C)CCN1CCc2nc(COc3ccccc3)c3c(c2C1)CO[C@@H](C)C3` displayed a composite z-score of 0.0135.

Turning to `COC(=O)CC=C[C@@H](C)[C@@H](C=NO[C@H](C)c1cn([C@H](CO)Cc2ccccc2)nn1)OC`, the composite z-score is 1.14.

`CON=C(C)CCC(=O)OC[C@H]1O[C@H](c2ccccc2)C=C[C@@H]1Oc1ccc(OC)cc1` gave a composite z-score of 0.0846.

On to `CCOC(=O)NN=C1C[C@@H](O)[C@@H](O)[C@@H]2[C@@H]3C(=O)N(c4cccc(Oc5ccccc5)c4)C(=O)[C@@H]3CC[C@@H]12`, for which the composite z-score is -0.037.

As to `CCN1C(=O)[C@H]2[C@H]3[C@H](O)[C@H](O)CC(=NO[C@@H](C)c4cn([C@H](CO)Cc5ccccc5)nn4)[C@@H]3CC[C@H]2C1=O`, the composite z-score stood at 1.14.

As for `COC(=O)CC=C[C@@H](C)[C@@H]1C=C[C@H](O)[C@@H](CO)O1`, the composite z-score was -0.266.

For `C[C@@H](ON=C1[C@H]2CCn3c(=O)n(-c4ccccc4)c(=O)n3[C@H]2[C@H](O)[C@@H]2O[C@H]12)c1cn([C@@H]2COC[C@H]2O)nn1`, the composite z-score worked out at 0.556.

For `CC(CCC(=O)OC[C@H]1O[C@H](C#Cc2ccccc2)C=C[C@@H]1Oc1ccc(C)cc1)=NO[C@H](C)c1cn([C@H](CO)Cc2ccccc2)nn1`, the composite z-score was 1.05.

As to `C#CCCCON=C1C[C@@H](O)[C@@H](O)[C@@H]2[C@@H]3C(=O)N(C(C)(C)C)C(=O)[C@@H]3CC[C@H]12`, the composite z-score is -0.872.

Take `COc1ccc(COC(=O)NN=C2C[C@@H](O)[C@@H](O)[C@@H]3[C@@H]4C(=O)N(C5CCCCC5)C(=O)[C@@H]4CC[C@H]23)cc1`: the composite z-score was -0.416.

In turn, `COC(=O)CC=C[C@H](C)[C@@H](OCc1cccc(Br)c1)[C@@H](C)[C@H](OC)C1CCCCC1` returned a composite z-score of -0.0514.

Turning to `Cc1ccc(S(=O)(=O)N[C@@H]2COC(=O)[C@@H](C)COC(=O)CC=C[C@H]2C)cc1`, the composite z-score is -0.496.

Compound `O=C1[C@H]2[C@H]3[C@H](O)[C@H](O)CC(=NO[C@@H]4O[C@H](CO)[C@@H](O)[C@H](O)[C@H]4O)[C@H]3CC[C@H]2C(=O)N1c1cccc(Oc2ccccc2)c1` showed a composite z-score of 0.69.

In turn, `CCC1=NOC(CCC2CC(OC(=O)NCc3cccc4c3OCO4)CC3(CCCC(COC(=O)NCCc4ccccc4OC)O3)O2)C1` (stereo unspecified) returned a composite z-score of 1.26.

Consider `CCOC(=O)[C@H](CC(C)C)NC(=O)CCC1CC(OC(=O)NCc2cccc3ccccc23)CC2(CCCC(COC(=O)NCCOc3ccccc3)O2)O1` (stereo partly specified), for which the composite z-score turned out to be 1.54.

Consider `O=c1n(Cc2cc3c(cc2Cl)OCO3)c(=O)n2n1CC[C@@H]1C(=NOCc3ccccc3)[C@H]3O[C@H]3[C@@H](O)[C@@H]12`, for which the composite z-score was determined as 0.499.

Consider `COC(=O)[C@@H]1CC[C@H](C)[C@@H](c2ccc(C)cc2)N1C(=O)c1ccc(C=NO[C@@H](C)c2cn([C@H](CO)Cc3ccccc3)nn2)cc1`, for which the composite z-score is 1.44.

`CC(C)=CCCC(C)=CCON=C1C[C@@H](O)[C@@H](O)[C@@H]2[C@@H]3C(=O)N(Cc4ccccc4)C(=O)[C@@H]3CC[C@H]12` came in with a composite z-score of 1.06.

Take `CC(C)C[C@H](NC(=O)CCC1CC(OC(=O)NCc2cccc3ccccc23)CC2(CCCC(COC(=O)NCc3ccccc3)O2)O1)C(=O)NCC(c1ccccc1)c1ccccc1` (stereo partly specified): the composite z-score came out at 1.56.

In turn, `CC(C)CON=C1C[C@@H](O)[C@@H](O)[C@@H]2[C@@H]3C(=O)N(C4CCCCC4)C(=O)[C@@H]3CC[C@@H]12` had a composite z-score of -0.0785.

On to `C[C@@H](c1ccccc1)N1C(=O)[C@H]2[C@H]3[C@H](O)[C@H](O)CC(=NO[C@@H]4O[C@H](CO)[C@@H](O)[C@H](O)[C@H]4O)[C@H]3CC[C@H]2C1=O`, for which the composite z-score is -0.997.

As for `COC(=O)[C@@H]1CC[C@H](C)[C@@H](c2ccc(C)cc2)N1C(=O)c1ccc(C=NOC[C@@H](C)[C@H](OCc2ccccc2)C(C)C)cc1`, the composite z-score is 1.55.

Consider `C[C@@H](c1ccccc1)N1C(=O)[C@H]2[C@H]3[C@H](O)[C@H](O)CC(=NOCc4ccccc4)[C@H]3CC[C@H]2C1=O`, for which the composite z-score was 1.3.

Consider `COC(=O)CC=C[C@@H](C)[C@@H](C=NOCC[C@@H]1C=C[C@H](OC(C)=O)[C@@H](COC(C)=O)O1)OC`, for which the composite z-score was found to be 1.08.

Values taken from PubChem BioAssay.
